In the supplement of paper PMC3334620:
The full ranking holds about 33,000 sequences; the median of “E-score (-0.5 to 0.5)” is about -0.032, and the highest 2% start at about 0.36. The sample as a whole holds a higher share of the highest values than the screen did.

The sequences below were run against T1, Sko1 (UniProt Q02100) (assay: PBM E-score (8-mer binding enrichment) (E-score (-0.5 to 0.5)); higher = stronger / more preferred TF binding). Conditions: protein concentration: 200 nM; construct: GST-full length.
T1 sequence: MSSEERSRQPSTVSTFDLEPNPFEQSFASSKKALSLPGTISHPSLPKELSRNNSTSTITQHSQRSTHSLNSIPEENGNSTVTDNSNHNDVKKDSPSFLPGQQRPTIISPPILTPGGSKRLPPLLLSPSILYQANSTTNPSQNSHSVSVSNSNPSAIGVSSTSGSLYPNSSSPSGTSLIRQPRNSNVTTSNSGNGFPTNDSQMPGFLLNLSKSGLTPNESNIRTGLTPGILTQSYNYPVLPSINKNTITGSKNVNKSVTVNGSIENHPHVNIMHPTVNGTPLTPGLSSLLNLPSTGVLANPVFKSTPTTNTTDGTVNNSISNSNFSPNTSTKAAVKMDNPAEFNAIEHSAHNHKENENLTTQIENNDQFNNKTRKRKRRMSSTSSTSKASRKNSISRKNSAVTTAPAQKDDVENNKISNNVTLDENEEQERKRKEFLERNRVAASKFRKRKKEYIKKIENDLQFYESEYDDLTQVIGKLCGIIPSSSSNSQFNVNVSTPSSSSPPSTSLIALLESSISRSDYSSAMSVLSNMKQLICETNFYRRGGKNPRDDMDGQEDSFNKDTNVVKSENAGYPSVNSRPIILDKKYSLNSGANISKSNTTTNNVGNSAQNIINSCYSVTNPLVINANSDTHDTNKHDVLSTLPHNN
Method in brief: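 Yeast transcription factors, full-length or as DNA-binding domains, were expressed with a GST tag using PURExpress in vitro transcription/translation. At about 100-200 nM they were applied to universal all-10-mer Agilent arrays, double-stranded by primer extension on fresh or once-stripped slides. Fluorescent anti-GST detected bound protein, and masliner normalised the scans. E-scores for ungapped eight-base words, pooled with reverse complements, came from the Universal PBM Analysis Suite.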

Sequence | PBM E-score
CCACGTTC | 0.0509
CGAATGAC | 0.351
GGTCATAC | 0.021
CACGTCCA | 0.254
ATAGCGGA | -0.0894
AGGTTGTA | 0.15
AACGTTCA | 0.0648
ATTACGGA | 0.287
CTAACGTC | 0.338
AAGTATCG | -0.0131
CCTGCGTC | 0.122
AAGTCGTG | 0.00032
ATTCGCTG | 0.0204
CTGGCGTA | 0.138
TGACGCAA | 0.483
CCGAGATA | 0.00305
CGAGTTCA | 0.00744
GGTAATAA | 0.185
GCGCCACC | -0.291
GGCTACAA | -0.0783
AGCGCCGC | -0.199
AAACGTGC | 0.231

Sequence | PBM E-score
CAAGATTA | 0.11
GAGTATAC | 0.192
GTGTCGTA | 0.312
CAATTACG | 0.455
CCTCTGCA | -0.229
CTTACTTA | 0.0934
AGGTGTTG | 0.0206
AAAACAGT | 0.0855
CGTAGAGC | 0.116
TATCGTCA | 0.42
AACGTCAA | 0.424
CAAACCAG | -0.071
CTGCACTC | -0.16
CTACGAAG | -0.0419
ACGTTATC | 0.413
AAGGATGG | 0.00772
TAAACGTA | 0.42
TATGAGCA | 0.00789
CGTCGCCA | 0.0172
GATGACTA | 0.0669
AGTCAACA | 0.0814
GACGTGTA | 0.374

Sequence | PBM E-score
AACGACGG | 0.0454
CCCTGGCA | -0.34
CCCACGGA | -0.0825
CACTGACA | 0.0149
AACTCAGG | -0.0444
CCGCCATC | -0.29
ATGGGTCG | -0.179
GACGTACA | 0.446
ACAATACT | 0.151
GACGTATA | 0.453
AGACGTTG | 0.111
AGCTCAAC | -0.147
AAGACGTG | 0.291
GGATCACC | -0.181
AAGCAAGA | 0.0771
GGTATACA | 0.0243
AGTACGCG | 0.236
ATATGACA | 0.243
GACGGGCA | -0.145
AAGTGTCT | -0.135
GTGCGTGA | 0.274
GTAGATTA | 0.269

Sequence | PBM E-score
AAGCGGAA | -0.0292
CAAACGCA | 0.0771
CACGTCAG | 0.462
CGTAATAC | 0.451
GTTACGAA | 0.378
CGTAAGAG | 0.376
CACTATAG | -0.00316
AACTAAGC | 0.123
GCTACGTA | 0.456
GGTGACCA | -0.137
ATTATGAC | 0.349
CCGGTGGA | -0.297
CTGACGAC | 0.342
ACGTGGCG | 0.368
AGGCACTA | -0.0926
ATACTTAG | -0.0209
CCGTCTTC | -0.306
AGGTGATG | 0.087
AACGCAAG | 0.0717
CACGTCCC | 0.00358
